From PubChem BioAssay
HDAC3 inh: HDAC3 deacetylase inhibitors, primary screen, biochemical, fluorescence, cell-free homogeneous | Histone deacetylase 3 (Homo sapiens), O15379 | recombinant HDAC3, fluorogenic peptide/trypsin coupled | inhibition, % at 8.3 µM | 320,000 tested, 0.15% active; in the data active = inhibition above about 26%, passing the limit was not always enough; inconclusive = no clear call, values can overlap the other calls
NPR2 activator: human GC-B receptor activators, primary screen, HEK293 GC-B cells, cGMP TR-FRET, EC30 CNP; Atrial natriuretic peptide receptor 2 (Homo sapiens), P20594; 0% at EC30 CNP, 100% saturating CNP; activation, % at 10 µM; 370,000 tested, 0.11% active; AID 1920062, 2024;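 active = activation at 10 µM reaching about 35% in either raw or pattern-adjusted values, limit read from the data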
ALR inh: inhibitors of human ALR sulfhydryl oxidase, primary screen, biochemical, H2O2 detection, HRP-luminol luminescence, single point. FAD-linked sulfhydryl oxidase ALR (Homo sapiens), P55789. purified ALR, DTT oxidation. inhibition, % (test concentration not listed). 290,000 tested, 3.8% active. AID 485317, 2010;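 active = mean replicate inhibition above about 79%, with every replicate also reaching it, limit read from the data; inconclusive = only one of the two criteria met; inactive = mean below limit and not every replicate reaching it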
NPR1 activator: GC-A stimulated cGMP production enhancers – HEK293 GC-A cells, cGMP TR-FRET, EC30 ANP, primary screen. 0% at EC30 ANP, 100% saturating ANP. activation, % at 10 µM. AID 1671463, 2021. 370,000 tested, 0.14% active; in the data active = activation above about 40%
* hit, by the source's call; ? = inconclusive; . = not tested or not shown. The full list was thinned out, with hits kept by preference.

SMILES	HDAC3 inh	NPR2 activator	ALR inh	NPR1 activator
O=C(Oc1ccc(/C=N/n2cnnc2)cc1)c1cccc([N+](=O)[O-])c1	-0.1	0.0	-5.8	3.3
Cc1cc(SC#N)cc(C)c1NC(=O)CCl	-1.2	18.9	?	18.2
O=[N+]([O-])c1c(Nc2cccc(O)c2)cc(Cl)c2nonc12	4.5	37.0*	.	14.0
O=C(Nc1cccs1)Nc1c(F)c(F)cc(F)c1F	14.5	5.1	-2.9	4.5
CCN(CC)C(=O)Cn1cc(C(=O)C(=O)N(C)C2CCN(C)CC2)c2ccccc21	8.6	9.3	-1.3	-1.6
CN(Cc1ccco1)C(=O)CCc1nc2sc3c(c2c(=O)[nH]1)CCCC3	3.1	2.6	8.7	1.3
Cn1c(=O)[nH]c(=O)c2c1nc(Br)n2CC(O)COc1ccccc1 (stereo not given)	4.6	2.9	9.5	-1.9
C[C@H]1CN([C@@H](C)CO)C(=O)CCCn2nncc2CO[C@@H]1CN(C)C(=O)c1ccc2ccn(C)c2c1	.	4.0	.	1.3
Nc1nc2c(ncn2[C@@H]2O[C@H](C(=O)N[C@@H](Cc3ccccc3)C(=O)NCc3ccc4c(c3)OCO4)[C@@H](O)[C@H]2O)c(=O)[nH]1	.	0.2	.	1.8
CC(C)(C)OC(=O)NCc1n[nH]c(=S)n1C1CC1	1.1	0.2	85.6*	8.1
CC(=O)NC(c1ccc(C(C)C)cc1)c1c(O)ccc2ccccc12 (stereo not given)	-6.5	-6.6	-10.5	47.2*
C=CC[C@H](CC(=O)N[C@H](CO)Cc1ccccc1)C(=O)N[C@@H](COC(=O)[C@H](CC=C)CC(=O)OC(C)(C)C)Cc1c[nH]c2ccccc12	44.3*	-5.5	-0.3	-5.6
Clc1ccccc1CSc1snnc1-c1ccccc1	-1.8	2.7	97.7*	2.1
NC(=O)c1ccc(OCC(F)(F)C(F)(F)C(F)(F)C(F)(F)C(F)(F)C(F)F)cc1	30.9*	3.3	-1.7	-2.5
CN1C=CC=C/C1=C1\SC(=S)N(CC(=O)O)C1=O	10.7	-4.9	55.2	1.9
C/C(=N\NC(=O)c1nnn(-c2nonc2N)c1CN(C)c1ccccc1)c1cccnc1	-3.9	2.8	-9.7	2.5
O=C(c1ccc2c(c1)N(Cc1ccccc1)CCS2)N1CCOCC1	-1.7	-0.1	99.1*	-3.9
CCn1c(SCC(=O)N/N=C/c2c[nH]c3ccccc23)nnc1-c1ccc(C(C)(C)C)cc1	6.6	-1.5	-0.7	0.8
Cc1cc(Cn2nc(-c3ccccc3)cc2C(=O)NCC2CC2)on1	-9.8	-6.7	12.0	2.7
COc1ccc(C(C#N)=C2C=CC(=NO)C=C2)cc1	7.9	-12.5	96.4*	-6.9
O=C(Nc1nc(-c2ccccn2)cs1)c1ccc(Cl)s1	-3.7	-1.1	87.2*	2.6
Cn1cnnc1SCC(=O)c1cc2ccccc2o1	-1.3	2.7	88.1*	-1.6
Nc1ccc(-c2nc3cc(N)ccc3n2CCO)cc1	-74.2	-2.1	98.3*	1.9
COc1ccccc1NC(=O)CSc1nc(SC)ns1	4.8	-7.7	84.5*	-1.1
CC1CCc2sc(C(=O)NC3CCCCC3)cc2C1 (stereo not given)	2.8	-3.4	-3.3	-5.8
SMILES	HDAC3 inh	NPR2 activator	ALR inh	NPR1 activator
c1ccc(N2CCOCCOCCOCCOCC2)cc1	3.8	-2.9	99.2*	-6.3
Cc1ccc(-c2cc(C(F)F)nc(S(C)(=O)=O)n2)cc1	-2.2	0.9	19.7	73.9*
COc1ccc(C)cc1NC(=O)C1CCN(S(=O)(=O)c2ccc3c(c2)NC(=O)CO3)CC1	-3.9	-1.4	-11.7	-5.2
C=CCN1[C@H](C)COc2cc(F)ccc2S1(=O)=O	.	-1.0	.	-1.4
CCOc1cccc(CN2CCCC(C(=O)c3cccc(C(F)(F)F)c3)C2)c1O (stereo not given)	6.6	-2.1	42.8	4.8
COc1cccc(-c2cc3c(=O)n(-c4ccccc4)c(=S)[nH]c3s2)c1	5.9	-3.5	0.6	1.8
Cc1ccc(S(=O)(=O)N2CCC(C(=O)OCC(=O)NCc3cccc(Cl)c3)CC2)cc1C	-2.2	4.1	3.4	2.6
CN(C)C(=S)Nc1ccc(N2CCOCC2)cc1	1.9	3.3	99.0*	2.7
Cc1cc2c(s1)Nc1ccccc1N=C2N1CCN(C)CC1	1.4	-17.2	93.5*	-29.9
O=C(c1ccc(Cl)cc1)[C@@H]1[C@@H]2C(=O)N(c3cccc4ccccc34)C(=O)[C@@H]2C2c3ccccc3C=NN21 (stereo not given in full)	-12.3	1.9	-2.2	3.1
Oc1c(Br)cc(/C=N/Nc2ccc(Cl)nn2)cc1Br	9.5	-4.5	.	-4.6
CCOC(=O)C1=C(C)NC2=C(C(=O)CC(C)(C)C2)C1c1ccc2c(c1)CCCN2C (stereo not given)	-4.5	3.9	99.1*	-0.5
C=CC[C@H](CC(=O)N(CCO)Cc1ccccc1)C(=O)N[C@H](COC(=O)[C@@H](CC=C)Cc1ccc(F)cc1)Cc1ccccc1	33.2*	-6.0	-5.9	-3.4
